# Laboratory results as given in the supplement of paper PMC12636033.
# ± gives the standard deviation of the averaged measurements. Over roughly 33,000 sequences, “E-score (rank enrichment, -0.5 to 0.5)” has its median near -0.0043; the highest 2% begin near 0.24. The list comes from a sample in which the highest values are over-represented; it also holds similar and randomly drawn sequences.
# Tested on: 2Sp-muMax20 (muMax20 with two 2,6-bis(methyl)pyridine Cys staples)
# Assay: PBM 8-mer E-score (E-score (rank enrichment, -0.5 to 0.5)); higher = stronger preferential binding
# Experimental: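 Protein binding microarray (universal PBM chip covering all 10-mers in fixed probe flanks) with chemically synthesized human Max(13-93) bHLH-LZ analogs (not full-length Max) bearing noncanonical residues (hArg, Tha, Aib, Nle at 65) and aromatic Cys staples. Read-out per 8-mer (and its reverse complement): E-score (rank-based enrichment, -0.5 to 0.5) and Z-score of median probe intensity.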
row,Sequence,PBM 8-mer E-score
1,ATTACCCA,0.288 ± 0.037
2,ATTACCCG,-0.0469 ± 0.081
3,GCTAAGTA,0.034 ± 0.091
4,ATAGAATA,0.171 ± 0.011
5,ATCTCACA,0.141 ± 0.066
6,AGACTTAG,-0.023 ± 0.017
7,TATAGTGA,0.249 ± 0.048
8,ATATTAAT,0.318 ± 0.08
9,AATAAAAC,0.223 ± 0.072
10,CTCGCCGC,-0.0225 ± 0.15
11,GCATGGGA,-0.0247 ± 0.032
12,GAATTATA,0.19 ± 0.11
13,AAATATCA,0.132 ± 0.038
14,ATAACGTA,0.107 ± 0.085
15,CTCCTGCC,0.0184 ± 0.066
16,AACCCAAA,0.0422 ± 0.03
17,AATATTGG,0.0895 ± 0.038
18,AGAGATCC,-0.0549 ± 0.05
19,CGCCAGCA,-0.199 ± 0.1
20,ACATAGCA,0.236 ± 0.05
21,GTGCATTA,0.156 ± 0.042
22,CACAGCGG,-0.125 ± 0.059
23,ATGCTTTG,0.239 ± 0.036
24,ATAAGGTA,0.164 ± 0.031

row,Sequence,PBM 8-mer E-score
1,GATGTGAA,0.177 ± 0.043
2,CATATTAG,0.222 ± 0.025
3,AGCACGTG,0.4333 ± 0.0023
4,ACATTTTA,0.232 ± 0.019
5,ATGTGTTC,-0.00117 ± 0.0014
6,ATTTGTTC,0.106 ± 0.018
7,ACGTGGCT,0.238 ± 0.019
8,AAAAGGCG,0.0426 ± 0.024
9,AAATGTGG,0.138 ± 0.015
10,ATTCCACC,0.0112 ± 0.074
11,ACCAGTAC,-0.126 ± 0.045
12,GGACTATA,0.129 ± 0.085
13,GTGATACA,0.0186 ± 0.033
14,AAAAAGCC,0.0819 ± 0.062
15,ACATAATG,0.193 ± 0.064
16,AGTCCTTC,-0.195 ± 0.04
17,CGTAGTTC,-0.126 ± 0.036
18,AGATACCC,0.264 ± 0.0095
19,GGCCCCAA,0.00781 ± 0.067
20,AATCCAGA,0.124 ± 0.08
21,ATTTGGGC,0.119 ± 0.05
22,CCTATTCG,-0.105 ± 0.0044
23,CAATGTAC,0.00633 ± 0.095
24,AATTAATC,0.207 ± 0.009

row,Sequence,PBM 8-mer E-score
1,TCGTGAAA,-0.115 ± 0.084
2,CACAAGGG,-0.0596 ± 0.022
3,GCCCGCCA,-0.0439 ± 0.026
4,ATAGTAAT,0.19 ± 0.084
5,ATACCATG,0.102 ± 0.057
6,GGAGGTGA,-0.109 ± 0.038
7,CGTACACG,0.134 ± 0.035
8,CTAGGGGC,0.0163 ± 0.073
9,CTATTAAA,0.141 ± 0.053
10,TGATATAA,0.232 ± 0.064
11,AAACGAGG,0.0592 ± 0.027
12,AAACGGCC,0.2844 ± 0.0015
13,CATTAGTA,-0.0474 ± 0.081
14,AGCTTAGG,-0.22 ± 0.016
15,TACTACTA,0.247 ± 0.058
16,CCATCTTA,-0.102 ± 0.052
17,TACGTAAA,0.183 ± 0.046
18,CAAGGCTG,-0.037 ± 0.11
19,GCATCCAC,0.0775 ± 0.049
20,AATATTAG,0.243 ± 0.026
21,CAGTGCGG,-0.189 ± 0.025
22,AATTTGGT,-0.00788 ± 0.03
23,GTGGTCGA,0.0711 ± 0.071
24,AGTGCAAA,-0.0314 ± 0.044

row,Sequence,PBM 8-mer E-score
1,GCCTCAAC,0.0347 ± 0.072
2,ATATAATA,0.244 ± 0.015
3,CAAATAAC,0.238 ± 0.041
4,CGGGACGA,-0.1379 ± 0.00041
5,ATCGGCCG,-0.187 ± 0.13
6,ACCTCACG,-0.0339 ± 0.093
7,CCGGCAGG,-0.199 ± 0.041
8,ACATACGA,0.237 ± 0.049
9,ATATTAGA,0.235 ± 0.012
10,AATATTAC,0.294 ± 0.0036
11,CACACGCG,0.281 ± 0.035
12,AGGCTCAC,-0.168 ± 0.071
13,CATATAGA,0.182 ± 0.038
14,GGCCCAAA,-0.117 ± 0.027
15,AGTATAAG,0.273 ± 0.061
16,ATATAGTC,0.238 ± 0.069
17,AGGAGTTA,0.109 ± 0.0086
18,CATACGTC,0.0118 ± 0.0042
19,ACGTGATG,0.244 ± 0.0044
20,ACGCGTGC,0.177 ± 0.049
21,CGCCGCCC,0.00789 ± 0.052
22,CGTGGCAA,-0.135 ± 0.016
